For 16 molecules, composite z-score and z-score results are on record in PubChem BioAssay.

The test system of assay [1] is XIP peptide (Xip251-270) binding. Briefly: XIP fragment 251-270 binding compounds – biochemical, small-molecule microarray, fluorescence 635/667 nm, 0.1 µg/mL protein, primary screen (AID 1182). To be noted: fluorescent protein binding, 635 nm, higher = more signal, called active from +8 up or from −8 down.
The test system of another assay is XIP peptide (Xip251-270). Briefly: compounds binding XIP fragment 251-270 – biochemical, small-molecule microarray, fluorescence 635/667 nm, 0.5 µg/mL protein, primary screen (AID 1183). To be noted: fluorescence 635 nm, higher = more signal.
A short description of assay [2]: blood-stage malaria parasite viability loss – strain 3D7, DAPI fluorescence, 100 nL, primary screen (AID 1184).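 Also: parasites grown inside human red blood cells in medium with human serum.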 To be noted: P. falciparum 3D7 growth, 3 d, higher = more signal.
Assay [3] concerns the target Homeobox protein Hox-A13 (Mus musculus) (UniProt Q62424). Briefly: disruptors of Hoxa13 oligonucleotide interaction – biochemical, fluorescence polarization, labeled oligonucleotide, primary screen (AID 1185). The following applies: Hoxa13:DNA binding, 15 min, higher = more signal, called active from +8 up or from −8 down. (In general: In fluorescence polarisation assays a small probe gives low polarisation when free and higher when bound to something large.)

Assay [4] can be described thus: blockers of DNA damage checkpoint Chk1 activation – imaging, HeLa, hydroxyurea, phospho-Chk1 antibody, percent positive cells, primary screen (AID 1186). To be noted: hydroxyurea-induced phospho-Chk1 immunofluorescence imaging, higher = more signal.
Assay [5] in a line: blockers of DNA damage checkpoint Chk1 activation – imaging, HeLa, hydroxyurea, phospho-Chk1 nuclear intensity, primary screen (AID 1187). The following applies: hydroxyurea-induced phospho-Chk1 immunofluorescence imaging, higher = more signal.

Activity calls are given as the source filed them. Unless noted, no rule for the calls is given here.

Chain of Homeobox protein Hox-A13 (Mus musculus) (Q62424 whole entry, looked up): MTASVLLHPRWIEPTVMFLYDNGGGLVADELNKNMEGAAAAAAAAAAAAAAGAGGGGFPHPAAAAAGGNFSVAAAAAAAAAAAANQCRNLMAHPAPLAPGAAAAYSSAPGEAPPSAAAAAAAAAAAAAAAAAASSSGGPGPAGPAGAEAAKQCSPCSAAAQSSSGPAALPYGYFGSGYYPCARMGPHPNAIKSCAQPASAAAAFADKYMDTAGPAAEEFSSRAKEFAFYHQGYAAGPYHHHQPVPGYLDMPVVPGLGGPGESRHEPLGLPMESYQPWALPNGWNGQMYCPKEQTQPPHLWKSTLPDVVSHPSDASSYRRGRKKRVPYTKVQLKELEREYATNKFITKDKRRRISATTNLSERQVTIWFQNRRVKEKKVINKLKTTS

Take `C=C(COC)/C(=C/C[C@@H](OC(=O)c1ccncc1)c1ccc(CO)o1)c1cc(C(=O)OC)ccc1OC`: the composite z-score in assay [1] is 0.215 (inactive); in the assay on XIP peptide (Xip251-270), 0.838. The z-score is -0.644 in assay [2], -4.26 (inactive) in assay [3], -0.255 (inactive) in assay [4] and -0.162 (inactive) in assay [5].

As to `COC(=O)[C@@]1(Cc2ccccc2)[C@H]2c3cc(C(=O)N4CCCC4)n(Cc4ccc(S(C)(=O)=O)cc4)c3C[C@H]2CN1C(=O)c1ccccc1`, the composite z-score in assay [1] was 0.478 (inactive); in the assay with XIP peptide (Xip251-270), 0.215. Also, the z-score in assay [2] is -1.5; in assay [3], -4.67 (inactive); in assay [4], 0.267 (inactive); in assay [5] it was -0.364 (inactive).

Consider `COC(=O)[C@H](Cc1ccccc1)N[C@@H](/C=C/C1CC1)[C@H](O)Cc1ccccc1`, for which the composite z-score in assay [1] is -0.207 (inactive); with XIP peptide (Xip251-270), -0.432. The z-score in assay [2] was -0.986; in assay [3] it was -5.71 (inactive); in assay [4], -0.157 (inactive); in assay [5] it was -0.295 (inactive).

With `COCCCNC(=O)[C@@]1(C)c2ccccc2C(=O)N(C(C)C)[C@H]1c1ccc(CO)cc1`, the composite z-score was -0.102 (inactive) in assay [1] and 0.246 in the assay with XIP peptide (Xip251-270). Moreover, the z-score in assay [2] was -0.176; in assay [3] it was -1.71 (inactive); in assay [4] it was -0.123 (inactive); in assay [5], -0.397 (inactive).

In the case of `COc1ccc(CCNC(=O)[C@@]2(C)c3ccccc3C(=O)N(C(C)C)[C@H]2c2ccc(CO)cc2)cc1`, the composite z-score in assay [1] is -0.15 (inactive); in the assay on XIP peptide (Xip251-270) it was 0.388. In addition, the z-score in assay [2] is -0.57; in assay [3], -2.77 (inactive); in assay [4], 0.0394 (inactive); in assay [5], -0.33 (inactive).

For `C=CCNC(=O)[C@@H]1[C@H]2C(=O)O[C@H](c3ccccc3)[C@H](c3ccccc3)N2[C@H](c2ccccc2OCCO)[C@@]12C(=O)N(C(=O)OCCOC)c1ccccc12`, the results for the composite z-score (in assay [1]; in the assay with XIP peptide (Xip251-270)) were 3.44 (inactive) and 0.737, respectively. Besides, the z-score was -1.16 in assay [2], -4.27 (inactive) in assay [3], 0.115 (inactive) in assay [4] and 0.494 (inactive) in assay [5].

For the molecule `CCS[C@H]1[C@@H](C(=O)O)[C@H](c2ccc(C)cc2)N(S(=O)(=O)c2ccc(C)cc2)[C@@H]1CC`, the composite z-score in assay [1] was 0.458 (inactive); in the assay with XIP peptide (Xip251-270), 0.327. The z-score is 0.184 in assay [2], -2.35 (inactive) in assay [3], -0.72 (inactive) in assay [4] and -0.307 (inactive) in assay [5].

With `CC(=O)n1cc(C(O)C2C=CC3C(=O)N(c4ccccc4)C(=O)C3N2Nc2ccc([N+](=O)[O-])cc2)c2ccccc21` (stereo unspecified), the composite z-score in assay [1] is 1.15 (inactive); in the assay with XIP peptide (Xip251-270) it was 0.87. The z-score in assay [2] was -0.306; in assay [3], -4.3 (inactive); in assay [4] it was 0.541 (inactive); in assay [5] it was -0.219 (inactive).

Turning to `O=C(NCCN1CCOCC1)[C@@H]1c2ccccc2C(=O)N(C2CCCCC2)[C@H]1c1ccc(CO)cc1`, the composite z-score in assay [1] was -0.403 (inactive); with XIP peptide (Xip251-270), 0.0759. In addition, the z-score was -1.23 in assay [2], -4.02 (inactive) in assay [3], -0.389 (inactive) in assay [4] and -0.611 (inactive) in assay [5].

`COc1ccc(CCNC(=O)[C@@H]2c3ccccc3C(=O)N(Cc3ccccc3Cl)[C@H]2c2ccc(CO)cc2)cc1`: the composite z-score in assay [1] was 0.187 (inactive); with XIP peptide (Xip251-270), 0.431. The z-score in assay [2] is 0.263; in assay [3] it was -3.28 (inactive); in assay [4], 0.139 (inactive); in assay [5], 0.595 (inactive).

Regarding `CC(CO)N1C(=O)[C@@H]2C3C(=O)OCCC/C=C\[C@H]3OC23C=CCN(C(C)(C)C)C(=O)[C@@H]13` (stereo partly specified), the composite z-score was 0.453 (inactive) in assay [1] and -0.0516 in the assay on XIP peptide (Xip251-270). Further, the z-score was 0.67 in assay [2], -4.72 (inactive) in assay [3], -0.423 (inactive) in assay [4] and -1.21 (inactive) in assay [5].

Turning to `O=C(NCCN1CCOCC1)C1N=C(c2ccc(OCCCO)cc2)N(c2ccccc2)O1` (stereo unspecified), the composite z-score is 2.46 (inactive) in assay [1] and 0.738 with XIP peptide (Xip251-270). Also, the z-score in assay [2] is -0.122; in assay [3], -1.6 (inactive); in assay [4], -0.227 (inactive); in assay [5], -0.0873 (inactive).

Take `CO[C@H]1O[C@H](CO)[C@@H](OC(=O)Nc2cccc(F)c2)[C@H](OC(=O)Nc2ccccc2)[C@@H]1OC(=O)Nc1ccccc1`: the composite z-score in assay [1] is 1.23 (inactive); in the assay on XIP peptide (Xip251-270), 0.82. The z-score is -1.26 in assay [2], -6.57 (inactive) in assay [3], 0.108 (inactive) in assay [4] and 0.358 (inactive) in assay [5].

As to `CN(C)CCCCCCNC(=O)[C@@H]1C[C@@H]2C(=O)N[C@@H](Cc3ccccc3)C(=O)N2[C@@H]1c1ccc(O)cc1`, the composite z-score in assay [1] was 0.594 (inactive); in the assay on XIP peptide (Xip251-270), 0.887. The z-score in assay [2] was -1.19; in assay [3], -2.65 (inactive); in assay [4], -0.165 (inactive); in assay [5], 0.272 (inactive).

Consider `COCCOC(=O)N1C(=O)[C@@]2(c3cc(C#CC4(O)CCCCCC4)ccc31)[C@H](c1ccc(OCCO)cc1)N1[C@H](c3ccccc3)[C@H](c3ccccc3)OC(=O)[C@H]1[C@@H]2C(=O)N1CCN(c2ncccn2)CC1`, for which the composite z-score was 0.647 (inactive) in assay [1] and 0.61 in the assay on XIP peptide (Xip251-270). Further, the z-score in assay [2] was -2.06; in assay [3], 0.253 (inactive); in assay [4] it was -0.0615 (inactive); in assay [5], 0.22 (inactive).

For the molecule `CC(C)C[C@@H]1NC(=O)[C@@H]2C[C@H](C(=O)O)[C@H](c3cccc(OCCO)c3)N2C1=O`, the composite z-score is 1.04 (inactive) in assay [1] and 0.708 in the assay on XIP peptide (Xip251-270). For the same molecule, the z-score in assay [2] is -0.222; in assay [3], -2.76 (inactive); in assay [4], 0.0342 (inactive); in assay [5], 0.153 (inactive).
